Screening results deposited in PubChem by National Center for Advancing Translational Sciences (NCATS).
A selection: hits, their analogues and other compounds. The true share with any hit is near 22%.
Pf growth 96h: P. falciparum growth inhibition at 96 hours. Potency, µM (series often up to 28.7 µM), without a hit: at the highest dose activity change, negative = inhibition, usual class: inhibitors. P. falciparum luciferase reporter growth, 96 h. AID 504834. actives 6.9% (n = 320,000); also: potency is read from the fitted curve at half-maximal effect; % is scaled to controls: 0 for no effect and ±100 for the full control effect
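P. falciparum expressing integrated firefly luciferase, in erythrocytes at 2% hematocrit, 0.05% parasitemia, incubated with compounds 96 h at 37 C, 5% CO2. Growth inhibition read as loss of luminescence; two-generation exposure targets delayed-death apicoplast inhibitors.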
LmPK inhibitor: LmPK (Leishmania mexicana) enzyme inhibition; Q27686; purified LmPK, Kinase-Glo ATP luminescence, 1 h; Potency, µM (titrated, usually from 57.5 µM), for inactives: at the highest dose activity change, negative = inhibition, usual class: inhibitors; actives 0.37% (n = 290,000); AID 1721; also: potency is read from the fitted curve at half-maximal effect; % is scaled to controls: 0 for no effect and ±100 for the full control effect
Target sequence (Q27686 whole entry, looked up): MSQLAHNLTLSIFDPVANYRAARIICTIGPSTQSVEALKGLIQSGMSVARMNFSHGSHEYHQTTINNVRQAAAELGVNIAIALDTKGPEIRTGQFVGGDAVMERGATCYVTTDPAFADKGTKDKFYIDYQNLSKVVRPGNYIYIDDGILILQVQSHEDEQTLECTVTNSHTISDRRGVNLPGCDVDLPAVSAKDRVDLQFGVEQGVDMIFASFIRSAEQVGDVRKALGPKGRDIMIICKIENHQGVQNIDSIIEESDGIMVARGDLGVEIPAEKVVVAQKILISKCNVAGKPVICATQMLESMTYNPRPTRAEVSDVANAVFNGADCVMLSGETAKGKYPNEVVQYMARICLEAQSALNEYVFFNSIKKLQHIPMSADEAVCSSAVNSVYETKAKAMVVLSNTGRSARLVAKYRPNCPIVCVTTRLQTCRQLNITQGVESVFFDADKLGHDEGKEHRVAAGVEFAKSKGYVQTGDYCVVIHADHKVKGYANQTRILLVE
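Purified LmPK (0.1 nM) with 0.5 mM PEP and 0.1 mM ADP in imidazole buffer pH 7.2 with MgCl2/KCl, 1 h at room temperature. ATP formed was read by luciferase luminescence and normalized to no-enzyme and uninhibited controls.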
Shiga toxin inh: blocks Shiga toxin action in Vero cells. Vero cells, Shiga toxin protein synthesis inhibition reporter. inhibition, % at 38.7 µM. actives 9.2% (n = 290,000). AID 2315; in the data active = inhibition mostly above about 28%, no sharp cut-off; inactive = mostly below about 43%; also: 0% is about no effect
Pf growth 48h: inhibits P. falciparum growth in the first generation, 48 h; P. falciparum luciferase growth in erythrocytes, 48 h; actives 5.9% (n = 310,000); Potency, µM (titrated, usually from 28.7 µM), inactives show at the top dose activity change, negative = inhibition, hits mostly inhibitors; also: potency is read from the fitted curve at half-maximal effect; % is scaled to controls: 0 for no effect and ±100 for the full control effect
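Read-out is firefly luciferase luminescence from an integrated reporter in P. falciparum, so falling signal marks reduced parasite growth. Infected erythrocytes were at 2% hematocrit and 0.1% parasitemia (final) in Albumax-supplemented RPMI 1640.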
CHX counter: counter-screen hit for Shiga toxin inhibitors, cycloheximide; cell reporter, cycloheximide protein synthesis inhibition counterscreen; actives 12% (n = 300,000); AID 2314; max response, %; in the data active = max response mostly above about 13%, no sharp cut-off; inactive = mostly below about 14%; also: read at 38.3 µM for the half of the compounds with a filed dose; 0% is about no effect
* marks the source's active call; other numbers are inactive results; u = inconclusive; x = no result given; [ ] = another dose, or the depositor's remark. Unless noted, calls follow the shape of the dose curve; as a rule, active = well fitted inhibition curve with a large enough effect; inconclusive = small, poorly fitted or top-dose-only effect, or another doubt; inactive = no such curve, though single readings can be large or run the other way.

SMILES	Pf growth 96h	LmPK inhibitor	Shiga toxin inh	Pf growth 48h	CHX counter
O=c1c2c3c(sc2nc2sc(C4CC4)nn12)CCCC3	45%	-9%	54	65%	33*
COCCCNC(=O)c1ccc2c(c1)nc(C)n2-c1cccc(C)c1	22%	10%	-6	u	-4
COc1ccc(-n2cc(CNC3CCN(C)CC3)c(-c3cccc(F)c3)n2)cc1	55%	1%	-2	1.5µM*	7
CCOc1ccc(CCNC(=O)COC(=O)c2cccc(S(=O)(=O)N3CCOCC3)c2)cc1OCC	u	x	x	9.3µM*	x
CCOc1cccc(NC(=O)C2CC(=O)N(C)C(=Nc3cccc(F)c3)S2)c1 (stereo not given)	u	1%	15	u	1
O=C(Nc1cccc(Cl)c1)c1ccc(F)c(S(=O)(=O)NCc2ccc3c(c2)OCO3)c1	u	3%	-1	-7%	21*
COC(=O)CCC(=O)Nc1cccc([N+](=O)[O-])c1	12µM*	2%	-8	14%	2
N#C/C(=C\Nc1ccc2cn[nH]c2c1)c1nc(-c2ccc(Cl)cc2)cs1	4.1µM*	3%	-9	u	-13
CC(=O)Nc1ccc(NC(=O)c2cc(-c3ccc(C)c(C)c3O)n[nH]2)cc1	2.3µM*	1%	37	12µM*	29*
CC12CCC(=O)N1C(C(=O)Nc1nc(-c3cc(F)ccc3F)cs1)CS2 (stereo not given)	-27%	x	x	u	x
CCOc1ccc(CCNC(=O)c2cccc(S(=O)(=O)N3CC(C)OC(C)C3)c2)cc1OCC (stereo not given)	10µM*	x	x	9.3µM*	x
Cc1cc(O)ccc1N/C=C1\CCCC1=O	u	3%	42*	53%	13*
COCCn1c(C)cc(C2=NNC(=NC(C)(C)C)SC2)c1C	u	4%	4	12µM*	10
COc1cccc2sc(N3CCN(C(=O)c4ccco4)CC3)nc12	u	x	x	9.3µM*	x
Cc1cccc2sc(NNC(=O)c3cc(-c4cccs4)nc4ccccc34)nc12	4.1µM*	5%	26	u	-1
O=C(Nc1ccc2c(c1)OCO2)C1CCN(C(=O)c2ccc(Cl)cc2)CC1	59%	6%	-3	-13%	1
C[C@@H](O)CNC(C)(C)CC(=O)N[C@@H]1CCc2ccccc2N(Cc2ccc(-c3ccccc3-c3nn[nH]n3)cc2)C1=O	x	x	12	x	4
O=C(N/N=C/c1cn(-c2ccccc2)nc1-c1cccs1)c1ccncc1	u	0%	50*	1%	32*
CN1CCc2c(sc3c2C(=O)NC(c2cn(Cc4ccccc4)c4ccccc24)N3)C1 (stereo not given)	u	-5%	2	u	-1
CCCCOc1ccc(C)cc1CN(CCO)CCO	3%	12%	21	x	10
Cc1cc2sc3ccccc3c(=O)c2c(C)c1O	29%	2%	85*	u	71*
COc1ccc(NC(=O)N2CCC(c3nc(-c4cccs4)no3)CC2)cc1	0.52µM*	1%	11	11%	19*
COc1ccc(C)cc1-n1nnnc1SCC1CCCCO1 (stereo not given)	u	2%	10	u	-3
CCc1ccc2nc(SCC(=O)NCC3CCCO3)c(C#N)cc2c1 (stereo not given)	42%	5%	7	26%	4
CCCCn1c(O)c(C(C)=NCCc2c[nH]c3ccccc23)c(=O)[nH]c1=O	u	3%	-3	u	2
SMILES	Pf growth 96h	LmPK inhibitor	Shiga toxin inh	Pf growth 48h	CHX counter
C/C(=N\NS(=O)(=O)c1ccccc1)c1ccc2c(c1)OCCO2	-3%	-1%	-1	8%	-1
Cc1ccc(S(=O)(=O)N[C@H](C(=O)OCC(=O)NC(=O)Nc2ccc3c(c2)OCCO3)C(C)C)cc1	38%	-3%	14	33%	19*
Fc1cccc(Cl)c1CSc1ccc2nnc(-c3ccccn3)n2n1	-19%	0%	-27	-8%	-3
COc1ccc(-c2n[nH]c(=S)n2-c2cc(OC)ccc2OC)cc1	u	3.5µM*	-2	-3%	1
Cc1cccc(C(C)C)c1NC(=O)COC(=O)CCN1C(=O)C2CC=CCC2C1=O (stereo not given)	39%	-9%	8	15%	8
CC(/C=N/N1C(=O)CSC1=S)=C\c1ccccc1	11%	-4%	14	-7%	-2
COc1ccc(OC)c(NC(=O)c2ccc3c(c2)C(=O)N(CC2CCCO2)C3=O)c1 (stereo not given)	9%	-13%	-5	23%	-1
CSCCC(NC(=O)c1ccc([N+](=O)[O-])cc1Cl)C(=O)OC(C)C(=O)NCc1ccco1 (stereo not given)	53%	x	x	3%	x
O=C(CCSc1ccc(Cl)cc1)N1CCN(c2ccc(O)cc2)CC1	8%	-3%	59*	-7%	27*
CC(C)(C)c1ccc(C(=O)Nc2ccc(NC(=O)c3ccco3)cc2)cc1	10µM*	-2%	-22	u	-1
CCCC(=O)N1N=C(c2ccccc2)CC1c1cn(C)c2ccccc12 (stereo not given)	u	2%	42	u	27*
CCCOc1ccc(/C=N/Nc2ccccc2[N+](=O)[O-])c(O)c1	14%	-14%	74*	233%	58*
Cc1cccc(C(=O)N2CCCCCC2)c1[N+](=O)[O-]	13%	-4%	-5	24%	-7
CC(=C/c1ccc(C(C)C)cc1)/C=N/NC(=O)Cn1nnnc1N	44%	1%	23	1%	13
COc1ccc(S(=O)(=O)N2CCC(C(=O)NCC3CCCO3)CC2)cc1 (stereo not given)	x	0%	51*	16%	8
Cc1ccc(SC(C)c2nc(-c3ccccc3)no2)cc1 (stereo not given)	-17%	-1%	44	-3%	23*
C=C1CCN(C(Cc2ccccc2)C(=O)NCc2ccc(Cl)c(Cl)c2)S(=O)(=O)c2ccccc21 (stereo not given)	x	x	19	x	10
COCC(=O)N(Cc1nc2ccccc2c(=O)[nH]1)Cc1cccs1	u	-3%	-13	15%	-3
O=C(Nc1ccccc1)Nc1nnc(-c2cccs2)s1	41%	2%	25	118%	29*
COc1ccc(-n2c(SCC(=O)N(C)c3ccccc3)nc3c([nH]c4ccccc43)c2=O)cc1OC	4.7µM*	5%	6	8.3µM*	-2
CC(C)c1ccc(NC(=O)N2CCc3ccccc3C2)cc1	31%	-4%	96*	87%	42*
CCc1nc2ccccc2nc1N1CCN(S(=O)(=O)c2ccc(Cl)cc2)CC1	-22%	2%	-2	u	-1
COc1ccc(N2CCN(C(CNC(=O)C3CCCCC3)c3ccco3)CC2)cc1 (stereo not given)	u	x	x	13µM*	x
CCCCNC(=O)CS(=O)Cc1nc(-c2cccc(C)c2)oc1C (stereo not given)	0.1µM*	0%	-5	x	-2
COc1ccc(S(=O)(=O)N2CCC(C(=O)NCC3CCCO3)CC2)cc1OC (stereo not given)	0%	-10%	-4	21%	-2
Cc1ccc2[nH]c(=O)c3cc(C(=O)N(C)C4CCCCC4)sc3c2c1	u	-2%	9	u	9
Cc1ccc(C)c(OCc2cc(C(=O)N3C[C@@H](C)O[C@@H](C)C3)no2)c1	u	-3%	87*	6%	48*
